Among the data in the supplement of paper PMC10732440 are progeny production values, retold here.

Molecules are shown by their SMILES. ± gives the standard deviation of the averaged measurements.

This test deals with Caenorhabditis elegans N2 infected with Nematocida parisii ERTm1. Nature of the test: progeny production relative to DMSO uninfected control; higher = more progeny despite microsporidia infection (inhibition of infection with low host toxicity). The following applies: infection time 6 days; 100 µM. In short, it runs like this:
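Bleach-synchronised wild-type C. elegans L1 larvae (100 per well) were placed in 96-well plates with K-medium, E. coli OP50 and 15,000 N. parisii spores/μL, with compound pinned to 100 μM or 40 μM in 1% DMSO. Plates were shaken at 21°C for 6 days; worms were then Rose Bengal-stained, flatbed-scanned and counted with WorMachine, each compound and dose tested three times. Progeny production is given as a percentage of the spore-free vehicle control, averaged across replicates.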
`O=C(/C=C\n1cnc(-c2cc(C(F)(F)F)cc(C(F)(F)F)c2)n1)NNc1ccccn1` returned a progeny production of 7.21 ± 3.6%.

Take `O=C(O)CSc1cc(NS(=O)(=O)c2cccc3cccnc23)c2ccccc2c1O`: the progeny production was 14.5 ± 8.5%.

On to `NC(=O)[C@@H]1CC[C@@H]2CN1C(=O)N2OS(=O)(=O)O`, for which the progeny production turned out to be 22.2 ± 16%.

As to `O=S(=O)(Nc1ccc(-n2cccc2)cc1)c1ccc(Cl)c(Cl)c1`, the progeny production came out at 35.7 ± 29%.

In the case of `CC(C)(C)NC(=O)N[C@H](C(=O)N1C[C@H]2[C@@H]([C@H]1C(=O)NC(CC1CCC1)C(=O)C(N)=O)C2(C)C)C(C)(C)C` (stereo not given in full), the progeny production worked out at 7.69 ± 4.1%.

For `COc1cccc(N2CCN(C3=Nc4c(F)cccc4[C@H](CC(=O)O)N3c3cc(C(F)(F)F)ccc3OC)CC2)c1`, the progeny production turned out to be 14.7 ± 7.5%.

As for `COc1cc(Cc2cc(N)nc(N)n2)cc(OC)c1OC`, the progeny production amounted to 19.2 ± 12%.

Molecule `CC(C)(C)c1ccc(Oc2ccc(N)cc2)cc1` showed a progeny production of 11.1 ± 5.3%.

`N#Cc1c(F)c(Cl)c(NCc2ccccc2)c(C#N)c1F` came in with a progeny production of 15 ± 3.8%.

For `COc1c(F)c(F)cc2c(=O)c(C(=O)O)cn(C3CC3)c12`, the progeny production turned out to be 12.9 ± 4.6%.

Molecule `CC(=O)N1CCN(c2ccc(OCC3COC(Cn4ccnc4)(c4ccc(Cl)cc4Cl)O3)cc2)CC1` (stereo not given) came in with a progeny production of 18 ± 6.4%.

Molecule `Cc1c(CN(C)C(=O)/C=C/c2cnc3c(c2)C(C)(C)C(=O)N3)oc2ccccc12` yielded a progeny production of 20.6 ± 20%.

In turn, `CCc1nc(N)nc(N)c1C#CCc1ccccc1` had a progeny production of 15.6 ± 5%.

Take `CC(=O)Nc1cc(NS(=O)(=O)c2ccc(Cl)cc2)cc2c(Cl)[nH]nc12`: the progeny production was 8.68 ± 4%.

As to `C[C@H](Cn1cnc2c(N)ncnc21)OCP(=O)(O)O`, the progeny production was found to be 17.4 ± 6%.

Take `CCc1nc2ccccn2c1C(=O)NCc1ccccc1`: the progeny production turned out to be 12.8 ± 11%.

The molecule `Nc1nc(-c2ccccc2)nc2[nH]nc(Nc3ccc(C(F)(F)F)cc3)c12` displayed a progeny production of 29.5 ± 27%.

Regarding `O=C(NN1C(=O)[C@@H]2[C@@H]3C=C[C@@H]([C@H]4C[C@@H]34)[C@@H]2C1=O)c1ccc(C(F)(F)F)cc1`, the progeny production came out at 9.48 ± 4%.

The molecule `COCCn1cnc2c(O)nc(Nc3ccccc3)nc21` had a progeny production of 17.6 ± 6.1%.

Molecule `Nc1cccc(-c2nc(N)nc(NC3Cc4ccccc4C3)n2)c1` had a progeny production of 20.6 ± 10%.
